# In publication PMC4336329 (PLoS ONE, 2015):
# Out of some 310,000 compounds screened, about 14,000 (4.5%) showed an effect of 50% or more. The effect is printed as a negative number. The sample as a whole holds a higher share of strong results than the screen did.
# Molecular target: human ether-à-go-go-related gene (hERG) potassium channel (human, UniProt Q12809)
# Assay: primary screen, population patch clamp on CHO cells stably expressing hERG; higher = less effect of the substance
# 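Note: peak tail current of the secondary pulse compared with the same well before compound.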
# human ether-à-go-go-related gene (hERG) potassium channel, sequence (Q12809 whole entry, looked up): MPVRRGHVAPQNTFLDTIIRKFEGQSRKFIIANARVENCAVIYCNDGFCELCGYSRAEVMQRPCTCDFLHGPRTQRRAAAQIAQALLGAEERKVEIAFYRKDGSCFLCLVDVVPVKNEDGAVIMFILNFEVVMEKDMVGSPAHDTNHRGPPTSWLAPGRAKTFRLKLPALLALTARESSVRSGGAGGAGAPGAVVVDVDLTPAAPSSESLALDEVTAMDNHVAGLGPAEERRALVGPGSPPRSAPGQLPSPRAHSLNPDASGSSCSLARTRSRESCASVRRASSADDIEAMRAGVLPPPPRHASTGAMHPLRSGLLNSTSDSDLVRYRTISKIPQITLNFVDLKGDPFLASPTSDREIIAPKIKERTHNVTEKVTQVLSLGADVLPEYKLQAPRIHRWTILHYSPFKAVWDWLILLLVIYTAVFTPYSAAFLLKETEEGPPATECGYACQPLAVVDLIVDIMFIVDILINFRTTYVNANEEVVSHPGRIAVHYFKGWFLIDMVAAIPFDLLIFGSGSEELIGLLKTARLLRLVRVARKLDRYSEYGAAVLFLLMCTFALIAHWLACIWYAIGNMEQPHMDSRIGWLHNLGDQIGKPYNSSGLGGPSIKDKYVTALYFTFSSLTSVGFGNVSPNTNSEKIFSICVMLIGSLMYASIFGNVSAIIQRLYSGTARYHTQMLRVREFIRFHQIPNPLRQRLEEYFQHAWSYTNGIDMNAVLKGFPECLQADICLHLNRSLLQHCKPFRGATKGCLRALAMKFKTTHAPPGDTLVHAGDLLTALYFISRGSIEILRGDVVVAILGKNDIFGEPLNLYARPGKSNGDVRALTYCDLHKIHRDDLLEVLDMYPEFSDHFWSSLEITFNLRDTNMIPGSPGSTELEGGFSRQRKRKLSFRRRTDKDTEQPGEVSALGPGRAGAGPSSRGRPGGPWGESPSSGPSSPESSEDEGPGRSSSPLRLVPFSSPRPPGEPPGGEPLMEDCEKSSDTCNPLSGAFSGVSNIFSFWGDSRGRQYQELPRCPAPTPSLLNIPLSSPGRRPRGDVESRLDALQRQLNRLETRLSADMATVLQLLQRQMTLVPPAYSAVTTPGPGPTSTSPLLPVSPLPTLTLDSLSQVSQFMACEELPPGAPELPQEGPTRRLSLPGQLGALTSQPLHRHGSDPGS
row,SMILES,"hERG current change (%, negative = inhibition) at 10uM"
1,CN(C)CCCNC(=O)c1cc2c3ccccc3n(C)c2s1,-40.1%
2,Cc1c(C(=O)Nc2nnc(C(F)(F)F)s2)oc2ccccc12,13.1%
3,COc1ccc(S(=O)(=O)N2CCCCC2)cc1NC(=O)c1cccs1,32.3%
4,CCOc1ccc(NC(=O)COC(=O)CNC(=O)c2ccc(-c3ccccc3)cc2)cc1,2.3%
5,CN(C)Cc1ccccc1C1(O)c2ccccc2CSc2ccccc21.Cl (centres unmarked),9.09%
6,O=C(NCCc1nc2ccccc2[nH]1)/C(=C/c1ccc2c(c1)OCO2)NC(=O)c1ccccc1,-71.1%
7,CCOc1ccc2nc(N3CCC(C(=O)N4CCN(C5CCCCC5)CC4)CC3)sc2c1,-46.1%
8,Cc1cccc(NS(=O)(=O)c2cccc(C(=O)NCC(C)(C)N3CCOCC3)c2)c1,4.99%
9,CC(=O)Nc1ccc(S(=O)(=O)NC2C3(C)CCC(C3)C2(C)C)cc1 (centres unmarked),16.9%
10,COc1ccc(COCC(O)CN2CCCCC2)cc1OC.Cl (centres unmarked),16.6%
11,CC(NC(=O)c1cc2c(=O)n3ccccc3nc2n(CC2CCCO2)c1=N)c1ccccc1 (centres unmarked),-75.2%
12,O=C(c1cnn2c1NC(c1ccc(Br)cc1)CC2C(F)(F)F)N1CCN(C23CC4CC(CC(C4)C2)C3)CC1 (centres unmarked),-7.5%
13,COc1cccc(CN2CCN(CCc3ccccc3)C(CCO)C2)c1OC (centres unmarked),-34.8%
14,O=C(CSc1nc(O)cc(=O)[nH]1)N1c2ccccc2Sc2ccccc21,8.9%
15,CC(=O)Oc1c(Cl)c(N2CCOCC2)c(OC(C)=O)c2ccccc12,-25.2%
16,CC1N(C)c2cc(NC(=O)c3cccs3)c(P(=O)(Nc3ccc([N+](=O)[O-])cc3)N3CCOCC3)cc2C1(C)C (centres unmarked),12.2%
17,CSc1ncccc1C(=O)OCC(=O)c1ccccc1,35%
18,Cc1cc(C)nc(NC(N)=NCCc2c[nH]c3ccccc23)n1,11.6%
19,CC(=O)N1c2ccc(S(=O)(=O)N3CCC(C(=O)Nc4cccc(C(F)(F)F)c4)CC3)cc2CC1C (centres unmarked),11.7%
20,CCC(OCC(O)CN1CCCCC1)c1ccccc1.Cl (centres unmarked),16.9%
21,Clc1ccc(-n2ncc3c(NCCCn4ccnc4)ncnc32)cc1,-26.1%

row,SMILES,"hERG current change (%, negative = inhibition) at 10uM"
1,CN1CCN(c2ccc(NC(=S)NC(=O)c3cccc4c(Cl)cccc34)cc2)CC1,0.63%
2,CN1CCN(CC(O)COCc2ccc3c(c2)OCO3)CC1.Cl (centres unmarked),6.52%
3,Cc1ccccc1NC(=O)Cc1nc(COC(=O)c2ccc(Cl)c(S(N)(=O)=O)c2)cs1,-60.9%
4,CC(=O)N1C(Nc2ccc(Cl)cc2)CCN1c1ccccc1 (centres unmarked),9.96%
5,O=C(C[n+]1ccc(C(=O)N/N=C/c2ccc(Br)cc2)cc1)c1ccccc1.[Br-],-63.6%
6,O=C(Nc1ccccc1)C1(c2ccccc2)CC1(Cl)Cl (centres unmarked),-18.1%
7,Cc1ccc(S(=O)(=O)N(C)c2ccc(OC(=O)CN3C(=O)NC4(CCCC4)C3=O)cc2)cc1,-14.4%
8,CN(Cc1cccs1)C(=O)CCCc1c[nH]c2ccccc12,-1.49%
9,S=C(NC1CCCCC1)N1CCN(C/C=C/c2ccccc2)CC1,-21.8%
10,Cc1ccc(N2CC(C(=O)N3CCC(C(=O)Nc4cccc(Br)c4)CC3)CC2=O)cc1 (centres unmarked),-60.1%
11,CCOc1cc(S(=O)(=O)NCc2ccccc2)c(OCC)cc1-n1cnnn1,-14.3%
12,O=C(Nc1ccc(F)cc1)N1CCN(C/C=C/c2ccccc2)CC1,-68.6%
13,CC(=O)c1cc(CN2CCN(Cc3ccc(C)cc3)C(CCO)C2)cs1 (centres unmarked),-55%
14,Cc1occc1C(=O)N1CCN(Cc2ccccc2)CC1,-1.16%
15,Cc1cc([N+](=O)[O-])nn1CC(=O)NCc1ccccc1,24.2%
16,CCOC(=O)N1CCN(C(=O)/C(=C/c2cccs2)NC(=O)c2ccc(OC)c(OC)c2)CC1,-71.2%
17,Cc1c(O)ccc2c(CN3CCN(CCO)CC3)cc(=O)oc12,3.5%
18,O=C(Nc1ccccc1Cl)c1cc(S(=O)(=O)N2CCOCC2)cs1,-9.07%
19,CCN(c1ccccc1)S(=O)(=O)c1cc(NC(=O)Nc2ccccc2C#N)ccc1Cl,-34.2%
20,COc1cc(OC)c(OC)cc1CCC(C)NC(=O)Cc1ccccc1 (centres unmarked),5.68%
21,CCC(=O)Nc1ccc2c(c1)nc(CCN1CCCCC1)n2C,7.26%

row,SMILES,"hERG current change (%, negative = inhibition) at 10uM"
1,COc1ccc(S(=O)(=O)N2CCN(Cc3cc(OC)c(O)c(OC)c3)CC2)cc1.O=C(O)C(=O)O,4.57%
2,CCC1=C(OC(=O)N(CC)CC)N2C(=O)OC(=NCc3ccccc3)[C@]2(C)[C@H]2C1=CC[C@H]1C(=O)NC(=O)[C@H]12,-6.14%
3,O=C(CSc1nnc2ccc(-c3ccc(F)cc3)nn12)N1CCCC1,-13.5%
4,CCC1Nc2ncnc(N3CCCCC3)c2N(Cc2ccccc2)C1=O.O=C(O)C(F)(F)F (centres unmarked),-4.8%
5,Cc1cc(Oc2ccccc2)nc(SCC(=O)Nc2ccccc2)n1,19.4%
6,Cc1ccc(-n2c(-c3ccccc3)c[n+]3c2CCc2ccccc2-3)c(C)c1.[Br-],-93%
7,CCCCn1nc(C(=O)NC2=NCCS2)c2ccccc2c1=O,-16.3%
8,O=C(CN1C(=O)NC2(CCCCCC2)C1=O)NCCc1ccc(F)cc1,-13%
9,CNc1nnc(-c2ccncc2)s1,-0.587%
10,O=S1(=O)CCN=C2SC3=C(CCCC3)N21,1.25%
11,CCc1ccc2oc(C(=O)N3CCN(C)CC3)cc(=O)c2c1,-32.4%
12,Cc1ccc(S(=O)(=O)c2cc3c(=O)n4cccc(C)c4nc3n(C3CCCCC3)c2=N)cc1,15.7%
13,O=C(c1cccc(Cl)c1)N1CCN(Cc2ccccc2F)CC1,10.1%
14,Cn1c(SCC#N)nnc1-c1ccc2c(c1)OCO2,16.9%
15,O=C(CN(Cc1ccccc1Cl)C(=O)c1csnn1)NCc1ccc2c(c1)OCO2,-51.4%
16,O=C(Cc1ccc(Br)cc1)NC1CCN(Cc2ccccc2)CC1,-56%
17,Cc1ccc(-c2c3c(=O)n(C)c(=O)n(C)c3cn2N2CCOCC2)cc1,-40%
18,CC(C)OC(=O)CSc1nnc(SCc2cccc3ccccc23)s1,7.07%
19,CCCc1cc(=O)[nH]c(SCC(=O)Nc2nonc2N)n1,-5.4%
20,CCN(CC)CCCNC(=O)c1cn(CCOC)c(=O)c2c1c1ccccc1n2C,-0.445%
